# PubChem BioAssay AID1030 (National Center for Advancing Translational Sciences (NCATS), 2008)
# The campaign covered roughly 220,000 compounds. About 16,000 (7.3%) were called active. Roughly 25% stayed inconclusive and do not appear here. The call rests on the fitted dose curve; in most records, active means well fitted inhibition curve with a large enough effect (not every such curve was filed as active); inconclusive means small, poorly fitted or top-dose-only effect, or another doubt; inactive means no such curve, though single readings can be large or run the other way. The list comes from a sample in which actives are over-represented; it also holds similar structures and randomly drawn compounds. Entries that show only a call come without a potency.
# Target: Aldehyde dehydrogenase 1A1 (Homo sapiens) (UniProt P00352)
# Sequence (P00352 whole entry, looked up): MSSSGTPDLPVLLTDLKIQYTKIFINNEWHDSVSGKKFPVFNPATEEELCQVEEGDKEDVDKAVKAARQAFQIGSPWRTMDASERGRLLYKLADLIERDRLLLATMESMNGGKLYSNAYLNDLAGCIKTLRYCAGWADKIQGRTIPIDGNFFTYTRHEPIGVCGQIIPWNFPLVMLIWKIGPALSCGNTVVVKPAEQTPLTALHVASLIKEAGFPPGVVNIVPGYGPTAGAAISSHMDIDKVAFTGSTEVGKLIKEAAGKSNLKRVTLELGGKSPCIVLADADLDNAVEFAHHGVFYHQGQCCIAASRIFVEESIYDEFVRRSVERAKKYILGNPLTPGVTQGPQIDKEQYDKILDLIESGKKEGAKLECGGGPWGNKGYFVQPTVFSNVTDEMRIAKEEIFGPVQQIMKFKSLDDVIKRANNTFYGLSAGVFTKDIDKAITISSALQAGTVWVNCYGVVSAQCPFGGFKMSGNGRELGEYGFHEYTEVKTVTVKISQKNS
# Test: qHTS Assay for Inhibitors of Aldehyde Dehydrogenase 1 (ALDH1A1)
# Conditions: Purified ALDH1A1, NADH fluorescence, propionaldehyde substrate; series mostly up to 75.3 µM
# Potency means the concentration at half of the fitted maximal effect.
Structure (SMILES),Potency,"activity, negative = inhibition"
CC1(C)CC(=O)C(N=Nc2ccc(S(=O)(=O)N3CCCCCC3)cc2)=C(O)C1,2.51 µM (active),–
Cc1nn(C(=O)c2ccoc2C)c(N)c1-c1ccccc1,inactive,–
CC(C)NC(=S)N1CCN(C(c2ccccc2)c2ccccc2)CC1,10 µM (active),–
COc1ccccc1N1CCN(c2ccc([N+](=O)[O-])nc2)CC1,inactive,–
CN=C1C=C/C(=N/N=c2\ccn(O)cc2C)C=C1C,inactive,–
COc1ccc(CNC(=O)C2CCN(S(C)(=O)=O)CC2)cc1,inactive,–
Cc1ccc(-c2cc(=O)c3ccc(F)cc3[nH]2)cc1,inactive,–
CC(C)(C)C(=O)N(Cc1ccccc1)c1ccccn1,inactive,–
O=C1/C(=C\c2cccnc2)CN(Cc2ccccc2)C/C1=C\c1cccnc1,7.94 µM (active),–
COC(=O)CNC(=O)c1ccc(OC2CCN(C(=O)C3CC3)CC2)cc1,inactive,–
CCOC(=O)c1[nH]ncc1CN1CCCC(C(=O)c2ccc(OC)cc2C)C1 (stereo not drawn),inactive,–
O=C(O)CCCCCNc1ncnc2ccc(Br)cc12,inactive,–
CCCCN1C(=O)CCC(C(=O)O)C1c1ccc(OC)cc1 (stereo not drawn),inactive,–
C#CC(C)(C)NC(=O)CSc1nc2c(c(=O)n(C)c(=O)n2C)n1CCCC,inactive,–
N/C(=N\OC(=O)Cc1ccccc1[N+](=O)[O-])c1ccc(Br)cc1,inactive,–
COc1ccc(C(=O)NCC(=O)N/N=C/c2ccc([N+](=O)[O-])s2)cc1OC,inactive,–
O=C(c1ccc(Cl)cc1)c1cnc(Nc2ccccc2)s1,inactive,–
COc1ccc(N2C(=O)CC(N3CCC(C(N)=O)CC3)C2=O)cc1 (stereo not drawn),7.94 µM (active),–
O=C(NCc1cccnc1)c1nc(-c2cccs2)no1,inactive,–
O=C(NCCCN1CCOCC1)c1ccccc1NS(=O)(=O)c1ccc(Br)cc1,inactive,–
CC(C)C(=O)Nc1nnc(Sc2ccc(N(C)C)cc2)s1,25.1 µM (active),–
Cc1cc2oc(=O)cc(-c3ccccc3)c2c(C)c1-c1ccc(OC(F)(F)F)cc1,inactive,–
Cc1noc(C)c1-c1nc(CSc2ccc(Cl)cc2)no1,inactive,–

Structure (SMILES),Potency,"activity, negative = inhibition"
CC(C)(C)NC(=O)CN(C(=O)c1ccc(Cl)nc1)c1cccc2ccccc12,inactive,–
Cc1c(/C=N\NC(=O)c2cc3ccccc3o2)c2ccccc2n1C,inactive,–
CN1CCN(/N=C/c2ccc(C#N)cc2)CC1,inactive,–
CCC(=O)/C(=C(/O)c1ccccc1)c1nc2ccccc2[nH]1,inactive,–
Cn1cnnc1Sc1ccc(CN2CCN(C3CCCC3)C(CCO)C2)o1 (stereo not drawn),inactive,–
O=C(Nc1ccc2c(c1)CCC2)c1ccc(Br)s1,inactive,–
C=C1c2cccc(OC)c2O[C@H](C(=O)OCC)[C@@H]1CCCCCC,inactive,–
CCc1ccc(NC2Nc3cc(C)nn3S2)cc1 (stereo not drawn),10 µM (active),–
COC(=O)CN1C(=O)C(O)=C(C(C)=O)C1c1ccc([N+](=O)[O-])cc1 (stereo not drawn),inactive,–
COC(=O)Nc1c(C)n(C)n(-c2ccccc2)c1=O,inactive,–
CCOc1ccc(-n2cnnn2)cc1S(=O)(=O)N1CCC(C)CC1C (stereo not drawn),inactive,–
O=C(/C=C/c1ccccc1)c1ccccc1O,inactive,–
OCCC1CN(Cc2ccc(Oc3ncccn3)cc2)CCN1CCc1ccccc1 (stereo not drawn),inactive,–
COc1cc(/C=N/O)cc(Br)c1OCc1cccc(Cl)c1,inactive,–
Cc1ccc(NN=Nc2nc3c([nH]2)c(=O)n(C)c(=O)n3C)cc1,7.94 µM (active),–
COC(=O)c1ccccc1NC(=S)NC(=O)c1ccccc1F,inactive,–
CCN(CC)CC(=O)Nc1sc2c(c1C(=O)c1ccccc1C)CCC2,inactive,–
CC(C)(C)c1cnnn1-c1ccc([N+](=O)[O-])cc1,inactive,–
O=S(=O)(c1cccs1)N1CCN(Cc2ccccc2)CC1,inactive,–
COc1ccc(C2CC(c3cccs3)=NN2C(=O)CSc2nnc(N)s2)cc1OC (stereo not drawn),inactive,–
COc1ccccc1CN(C)c1nnnn1-c1ccccc1,inactive,–
CN1CCN(C(=O)Cn2c(C(F)(F)F)nc3ccccc32)CC1,inactive,–
COC(=O)C1=C(C(=O)OC)[C@@H]2N(C)c3ccccc3[C@@]23C[C@@H](C(=O)OC)N(C(C)=O)C3=N1,–,3.72% [at 13.5 µM] (inactive)

Structure (SMILES),Potency,"activity, negative = inhibition"
O=C(CSC(=S)N1CCCCC1)c1c(F)cccc1F,12.6 µM (active),–
CCCC1(C(=O)OC)NC(c2ccco2)C2C(=O)N(C)C(=O)C21 (stereo not drawn),inactive,–
COc1ccc(/C=C/CN2CCN(Cc3ccc(C)cc3)C(CCO)C2)cc1 (stereo not drawn),inactive,–
Cc1nn(CC#N)c(=O)n1N(C)c1ncc(C(F)(F)F)cc1Cl,inactive,–
CCCCN1C(=O)/C(=C2/C=CC=CN2C)SC1=S,22.4 µM (active),–
COc1ccc(N=C2SC(C(=O)Nc3ccc(F)cc3)CC(=O)N2C)cc1 (stereo not drawn),inactive,–
Cn1c(=O)c2c(nc(SCCNS(=O)(=O)c3ccccc3)n2C)n(C)c1=O,inactive,–
O=C(c1cccs1)N(C(=O)c1cccs1)c1ccccn1,inactive,–
Oc1ccc(CNc2ccccc2O)cc1,3.98 µM (active),–
O=C(/C=C/c1cccc([N+](=O)[O-])c1)NCCSCc1ccco1,20 µM (active),–
Cc1oc(-c2ccccc2Cl)[n+]([O-])c1C,22.4 µM (active),–
CC(C)=CCC[C@]1(C)[C@@H](CC=C(C)C)C[C@@]2(CC=C(C)C)C(=O)[C@]1(C(=O)C(C)C)C(=O)C(CC=C(C)C)=C2O,inactive,–
CCOCCCNC(=O)C(=O)NCCCOCC,inactive,–
COc1ccc(C(=O)COC(=O)COc2ccc(C)c(C)c2)cc1,inactive,–
O=C(Nc1ccccc1)N1CCN(C(=O)Nc2ccccc2)CC1,inactive,–
O=C(CSc1ncn[nH]1)Nc1nsc(-c2ccccc2)n1,inactive,–
O=C(CC1CCCCC1)Nc1c2c(nn1-c1ccc(F)cc1)CS(=O)(=O)C2,7.94 µM (active),–
C=C/C1=C/Cc2ccccc2[C@H](C[N+](=O)[O-])C(C(=O)OC)(C(=O)OC)C1,inactive,–
CC(C)c1csc(CN2CCC(CO)(Cc3ccccc3)CC2)n1,inactive,–
CC(=O)/C(C)=N/O,inactive,–
CCN1C(=O)/C(=C2/Sc3ccccc3N2CCCS(=O)(=O)O)SC1=S,inactive,–
CC1CCc2sc(C(=O)N/N=C/C3CCCCC3)cc2C1 (stereo not drawn),11.2 µM (active),–
